# In the library only some 19% were active in any assay of this set; here they are far more common.
# TDP1 cell noCPT: qHTS for Inhibitors of human tyrosyl-DNA phosphodiesterase 1 (TDP1): qHTS in cells in absence of CPT; DT40 Tdp1-/- hTDP1 cells, no CPT, ATP luminescence, 48 h; 420,000 tested, 15% active; Potency, µM (top dose mostly 46.2 µM), most hits filed as inhibitors; also: nearly all actives have a fitted effect of over 55% in size
#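 Compound effects on proliferation are scored in DT40 Tdp1-/-;hTDP1 cells in the absence of CPT. ATP levels (CellTiter-Glo luminescence) are recorded after a ≥48 hr, 37 °C incubation.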
# DT40 TDP1 CPT: DT40-hTDP1 cell growth loss with CPT; chicken DT40 Tdp1-/-;hTDP1 cells + 20 nM CPT, ATP luminescence, 48 h; AID 686979; 420,000 tested, 12% active; Potency, µM (top dose mostly 46.2 µM), most hits filed as inhibitors; also: nearly all actives have a fitted effect of over 55% in size
#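 Cell growth measured by CellTiter-Glo luminescence after a minimum 48 h, 37 C compound exposure with 20 nM CPT in Tdp1-knockout DT40 cells stably expressing hTDP1, seeded 400/well; qHTS titration format.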
# IL-1B inflam inh: inflammasome signaling inhibition, IL-1 beta readout; THP-1 LPS/ATP IL-1B secretion, AlphaLISA, 16 h; hits give low values; activity change, % at 57.5 µM; 360,000 tested, 4.7% active; in the data active = activity change below about -50%; inconclusive = mostly about -30% to -49%
#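 Secreted IL-1B measured by AlphaLISA bead assay after 16 h compound exposure of THP-1 cells; compounds (final up to 57.5 uM) added 1 h before LPS (250 ng/mL) and ATP (1.25 mM) stimulation; lower signal means less secretion.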
# HT1080 IDH1KD tx: kills HT-1080 cells with IDH1 knockdown. 360,000 tested, 2% active. Potency, µM (titrated, usually from 46.1 µM), actives largely listed as cytotoxic. HT-1080 IDH1 knockdown viability, ATP luminescence, 48 h
#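 Assay cells: HT-1080 with IDH1 knockdown, 750 per well, RPMI/5% FBS. Exposure: 48 h at 37 °C following 2 h pre-incubation. Read: CellTiter-Glo luminescence; fitted concentration-response, curve class assigned.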
# HT1080NT lethal: kills 2HG-producing HT-1080-NT fibrosarcoma cells; HT-1080-NT fibrosarcoma viability, CellTiter-Glo ATP luminescence, 48 h; Potency, µM (doses to about 46.1 µM), actives largely listed as cytotoxic; 360,000 tested, 1.6% active;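 also: NT is the 2HG producing partner of a matched IDH1 knockdown line; nearly all actives have a fitted effect of over 55% in size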
#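 Read-out is CellTiter-Glo luminescence after 10 minutes at room temperature, following 48 hours' compound treatment of HT-1080-NT cells (750 cells/well, RPMI, 5% FBS, 37 degrees C).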
# Hits are given with their value; 0 = inactive; ? = inconclusive; - = not tested or not shown; [ ] = another dose, or the depositor's remark. Unless noted, calls follow the shape of the dose curve; as a rule, active = well fitted curve in the direction sought with a large enough effect; inconclusive = small, poorly fitted or top-dose-only effect, or another doubt; inactive = no such curve, though single readings can be large; an effect the other way counts as inactive or inconclusive.
SMILES,TDP1 cell noCPT,DT40 TDP1 CPT,IL-1B inflam inh,HT1080 IDH1KD tx,HT1080NT lethal
S=C(NCc1ccccc1)NN1CCOCC1,0,0,0,0,0
O=C(CCN1CCN(c2ccccc2)CC1)N/N=C/c1ccc([N+](=O)[O-])o1,?,10µM,0,?,0
Cc1ccc(-c2nnc(N3CCN(C(=O)CN4CCOCC4)CC3)c3ccccc23)cc1,16.4µM,0,0,0,0
COc1cccc(-c2cc(C(=O)N3CCCCC3C)no2)c1 (centres undefined),0,0,0,0,0
COc1ccc(/C=N/NC(N)=S)cc1OC(=O)c1cccc2ccccc12,18µM,15µM,0,?,0
C[C@H](CO)N1C[C@H](C)[C@@H](CN(C)S(=O)(=O)c2cccs2)Oc2ccc(NS(=O)(=O)c3ccccc3)cc2C1=O,?,?,0,0,0
CCN(CC)C(=O)c1sc2c(c1C)c(=O)n(-c1ccc(Cl)c(Cl)c1)c(=O)n2Cc1cc(=O)n2ccccc2n1,?,0,-,-,-
O=C(NCCN1CCCC1)c1ccc2c(=O)n(CCc3ccccc3)c(=O)[nH]c2c1,29µM,18µM,0,0,0
CN(C(=O)COC(=O)CCC(=O)c1ccc(F)cc1)C1CCCCC1,0,0,0,0,0
O=C(CN1CCCC1)N1c2ccccc2Sc2ccc(Cl)cc21,?,0,0,0,0
Cc1ccc2nc(N(Cc3cccnc3)C(=O)C3COc4ccccc4O3)sc2c1 (centres undefined),0,0,-,-,-
Cc1cccc(C)c1NC(=O)C(=O)NCC(c1cccnc1)N1CCc2ccccc21 (centres undefined),13µM,14.6µM,-,-,-
COc1ccc(C(=O)c2cn(Cc3ccccc3F)c3cc4c(cc3c2=O)OCCO4)cc1OC,20.6µM,?,-,-,-
COc1ccc(CN2CCC(Oc3cc(C(=O)NC4CC4)ccc3OC)CC2)c(O)c1,0,0,0,0,0
O=[N+]([O-])c1ccccc1/C=C/c1ccnc2ccccc12,14µM,?,-,-,-
CCCCOCCO,0,0,0,-,-
Cc1cc(NC(=O)CS(=O)(=O)c2cn(Cc3ccccc3Cl)c3ccccc23)no1,?,?,0,?,?
Cc1noc(C)c1COc1ccc(C(=O)NNC(=O)c2ccccc2)cc1,4.61µM,5.17µM,0,14.6µM,?
CSCc1ccc(C(=O)NCC(c2cccs2)N2CCOCC2)cc1 (centres undefined),?,0,0,0,0
Cc1cc(NS(=O)(=O)c2ccc(Nc3nc(-c4sc(N)nc4C)cs3)cc2)no1,0,0,0,0,0
c1ccc(CCNCCOc2ccccc2)cc1,0,0,0,0,0
COc1cc(N(C)C)c(OC)cc1C=O,11.2µM,15.8µM,-,-,-
COc1c2c(cc3c1C(NC(N)=O)[N+](C)(C)CC3)OCO2 (centres undefined),0[9.04 µM],0[9.04 µM],-,-,-
c1ccc2c(CCNc3ncnc4nc[nH]c34)cccc2c1,18.4µM,23.1µM,0,0,0
Cc1ccc(NC(=O)c2cccc(C(F)(F)F)c2)cc1NC(=O)c1[nH]cnc1C(N)=O,0,0,0,0,0
SMILES,TDP1 cell noCPT,DT40 TDP1 CPT,IL-1B inflam inh,HT1080 IDH1KD tx,HT1080NT lethal
COc1cccc(CNC(=O)C2CCN(c3ncnc4c3nc3n4CCCCC3)CC2)c1,?,0,0,0,0
O=[N+]([O-])c1ccc(COc2ccc(CN3CCCCC3)cc2)cc1,?,?,0,0,0
CCCCN(CCCC)Cc1cc2ccccc2c2c1COC2,?,13µM,0,0,0
COc1ccc(N=C2NC(=O)/C(=C/c3ccco3)S2)cc1,?,?,-55.0,0,0
Cc1cccc(CN2C(=O)c3ccccc3Sc3ccc(C(=O)NCCc4ccccc4)cc32)c1,?,0,-,-,-
CCNC(=O)C1(C)CCCN(C(=O)c2ccc3c(c2)C(C)(C)CCC3(C)C)C1 (centres undefined),6.5µM,5.8µM,0,?,0
Cc1cccc(C)c1Nc1nnc(SCC(=O)Nc2cc(S(=O)(=O)N3CCCCC3)ccc2Cl)s1,20.6µM,?,0,0,0
CCCCN(C)C(=O)C1CCN(Cc2ccc(OCc3ccccc3)cc2)CC1,16.4µM,?,?,?,?
CC(C)CN1CC2(CCN(S(=O)(=O)c3ccccc3)CC2)C1,0,0,-,-,-
CCOC(=O)N1CCN(C(=O)c2ccc3c(c2)sc2nc(-c4ccccc4)cn23)CC1,?,?,0,0,0
C=CC[C@H]1CC(C)=C[C@H](CC=C)N1C(=O)c1cc(COc2ccccc2SC)on1,15µM,?,0,0,0
COc1ccc(Cn2cc(C(=O)c3ccc(C)c(C)c3)c(=O)c3ccccc32)cc1,16.4µM,?,-,-,-
CN(C)c1ccc(C=Cc2cnccn2)cc1,?,0,0,0,0
CCOc1ccc(S(=O)(=O)N2CCCCC2)cc1NC(=O)Cc1ccsc1,?,?,0,0,0
COc1ccc2c(c1)C(=O)[C@@H](O)[C@H](c1ccc(OC)c(Br)c1)O2,?,21µM,0,0,0
CCCC(=O)N=C1SC2CS(=O)(=O)CC2N1c1ccc(C(C)=O)cc1 (centres undefined),0,0,0,0[9.24 µM],0
Cc1cc(C(=O)NNC(=S)NC(C)c2ccccc2)c2ccccc2n1 (centres undefined),?,?,0,0,0
COc1ccc2c(c1)-c1nc(/N=C/c3cccc(OC)c3O)sc1CC2,0,0,0,0,0
CN(C)CC/C=C1\c2ccc(F)cc2Sc2cc(F)c(Cl)cc21,?,?,-61.1,?,?
CC(C)Cc1ccc(-c2cc3nc(NCCc4ccc(S(N)(=O)=O)cc4)ccn3n2)cc1,12µM,23µM,0,23µM,?
Cc1cc2cc(C=O)c(Cl)nc2cc1C,18µM,?,0,0,?
COCCNc1nc(N)c([N+](=O)[O-])c(Nc2ccc(F)cc2)n1,0,0,0,14.6µM,?
CN1C(=O)N(c2ccc(Cl)cc2)C(C)(O)CC1(C)C (centres undefined),0,0,0,0,0
CCOc1ccc(NC(=O)CN(C)C(=O)c2sc3ccccc3c2Cl)cc1OCC,?,0,0,0,0
CSCCC(C(=O)Nc1c(C)cccc1C)N1CCN(c2ccc(F)cc2)CC1 (centres undefined),21µM,?,0,0,0

# Bioassay records (PubChem)
